Hits are enriched below; roughly 32% of the tested compounds scored in any of these assays.
CYP2C9 inhib: inhibitors of human CYP2C9. inhibition, % at 5 µM. AID 777. P11712. 96,000 tested, 20% active. CYP2C9 Supersomes, luciferin-H conversion, luminescence;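 active = blocking of liver enzyme CYP2C9 beyond about 50% at 5 µM, limit read from the data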
Target sequence (P11712 whole entry, looked up): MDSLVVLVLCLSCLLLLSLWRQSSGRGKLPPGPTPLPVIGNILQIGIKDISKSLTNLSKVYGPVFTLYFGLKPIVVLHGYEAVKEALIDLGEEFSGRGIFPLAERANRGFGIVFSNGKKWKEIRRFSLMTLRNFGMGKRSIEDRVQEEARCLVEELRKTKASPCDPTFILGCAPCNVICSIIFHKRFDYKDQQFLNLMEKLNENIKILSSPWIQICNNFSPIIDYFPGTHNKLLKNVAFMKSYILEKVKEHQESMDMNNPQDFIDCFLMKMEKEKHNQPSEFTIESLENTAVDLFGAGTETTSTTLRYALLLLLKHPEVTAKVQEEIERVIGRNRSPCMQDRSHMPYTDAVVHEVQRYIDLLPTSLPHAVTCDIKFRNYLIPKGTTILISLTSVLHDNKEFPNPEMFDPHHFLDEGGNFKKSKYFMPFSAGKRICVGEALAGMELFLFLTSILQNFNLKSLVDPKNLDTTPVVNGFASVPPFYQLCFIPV
CYP2C19 act: increases human CYP2C19 enzyme activity. P33261. recombinant CYP2C19, luciferin-H EGE luminescence; hits give high values; 0 = fully inhibited enzyme, 1 = untreated enzyme. activation factor at 5 µM. 96,000 tested, under 10 active. AID 1025;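 active = activation factor of at least 2 at 5 µM in the primary screen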
PostGolgi yeast: growth inhibition of a yeast mutant, post-Golgi transport screen; post-Golgi transport phenotypic cell assay; inhibition, % at 10 µM; 98,000 tested, 0.9% active;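 also: yeast cells grown in 1536-well plates; yeast grown about 18 h at 30C before absorbance read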
CYP2C9 activ: CYP2C9 (human) activation. AID 1024. recombinant CYP2C9, luciferin-H conversion, luminescence; hits give high values; factor 1 = untreated enzyme, 0 = blocked. activation factor at 5 µM. 96,000 tested, 1.4% active;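 active = activation factor of 2 or more for CYP2C9 at a 5 µM dose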
PostGolgi ctrl: inhibits growth of the yeast control strain; inhibition, % at 10 µM; 98,000 tested, 5% active; efflux-deficient yeast background strain, growth absorbance A615, 16 h
CYP2C19 inhib: blocks human cytochrome P450 2C19 | P33261 | CYP2C19 Supersomes, luciferin-H EGE luminescence, 30 min | inhibition, % at 5 µM | 96,000 tested, 21% active;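 active = CYP2C19 inhibition above a set limit at 5 µM in the primary screen, cut at about 50% in these data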
A number is an active result. Rule as the data show it, unless noted: active = inhibition above about 30%; inactive = the rest.

What do the screens show for `Cc1cccc(NC(=O)/C=C/c2cccs2)n1`?
CYP2C9 inhib: inactive; CYP2C19 act: inactive; PostGolgi yeast: inactive; CYP2C9 activ: inactive; PostGolgi ctrl: inactive; CYP2C19 inhib: inactive

How did Cn1ncc(C#N)c1NC(=O)C1CC(c2ccc(Cl)c(Cl)c2)=NO1 (stereo not given) do in these assays?
CYP2C9 inhib: 51; CYP2C19 act: inactive; PostGolgi yeast: inactive; CYP2C9 activ: inactive; PostGolgi ctrl: inactive; CYP2C19 inhib: 85

How did Cc1ccc(S(=O)(=O)N/N=C/c2cn(C)nc2C)cc1 do in these assays?
CYP2C9 inhib: 64; CYP2C19 act: inactive; PostGolgi yeast: inactive; CYP2C9 activ: inactive; PostGolgi ctrl: inactive; CYP2C19 inhib: 51

Results for O=c1oc(-c2ccccc2)nc2c1C1(CCCCC1)Cc1ccccc1-2 ?
CYP2C9 inhib: inactive; CYP2C19 act: inactive; PostGolgi yeast: inactive; CYP2C9 activ: inactive; PostGolgi ctrl: inactive; CYP2C19 inhib: inactive

What do the screens show for `CC(C)C(=O)NC(NC(=S)Nc1cccc2cccnc12)C(Cl)(Cl)Cl` (stereo not given)?
CYP2C9 inhib: 83.8; CYP2C19 act: inactive; PostGolgi yeast: inactive; CYP2C9 activ: inactive; PostGolgi ctrl: inactive; CYP2C19 inhib: inactive

Results for Cc1cc(-c2c(C)n([O-])c(C)c(C)[n+]2=O)ccc1F ?
CYP2C9 inhib: inactive; CYP2C19 act: inactive; PostGolgi yeast: inactive; CYP2C9 activ: inactive; PostGolgi ctrl: inactive; CYP2C19 inhib: inactive

What do the screens show for `COc1cc2c(cc1NC(=O)COC(=O)C1CC(=O)N(Cc3ccco3)C1)oc1ccccc12` (stereo not given)?
CYP2C9 inhib: 59; CYP2C19 act: inactive; PostGolgi yeast: inactive; CYP2C9 activ: inactive; PostGolgi ctrl: inactive; CYP2C19 inhib: inactive

Results for CCOC(=O)CSc1nnc(C2CCCCC2)n1C ?
CYP2C9 inhib: inactive; CYP2C19 act: inactive; PostGolgi yeast: inactive; CYP2C9 activ: inactive; PostGolgi ctrl: inactive; CYP2C19 inhib: inactive

What do the screens show for `Cc1ccc(S(=O)(=O)NCC(c2ccccc2)N2CCN(CCC#N)CC2)cc1` (stereo not given)?
CYP2C9 inhib: inactive; CYP2C19 act: inactive; PostGolgi yeast: inactive; CYP2C9 activ: inactive; PostGolgi ctrl: inactive; CYP2C19 inhib: 76

How did CCOC(=O)CC(=O)CSc1nc(N)c(C#N)c(-c2ccc(Cl)cc2)c1C#N do in these assays?
CYP2C9 inhib: 62; CYP2C19 act: inactive; PostGolgi yeast: inactive; CYP2C9 activ: inactive; PostGolgi ctrl: inactive; CYP2C19 inhib: 84

How did Clc1cccc(Cl)c1COn1nnc2ccccc21 do in these assays?
CYP2C9 inhib: inactive; CYP2C19 act: inactive; PostGolgi yeast: inactive; CYP2C9 activ: inactive; PostGolgi ctrl: inactive; CYP2C19 inhib: inactive

Results for CCNC(=O)CN(c1ccc(CC)cc1)S(C)(=O)=O ?
CYP2C9 inhib: inactive; CYP2C19 act: inactive; PostGolgi yeast: inactive; CYP2C9 activ: inactive; PostGolgi ctrl: inactive; CYP2C19 inhib: inactive

What do the screens show for `CCCC1=C(C(=O)OCC)C(/C=C/c2ccccc2)n2ncnc2N1` (stereo not given)?
CYP2C9 inhib: 52; CYP2C19 act: inactive; PostGolgi yeast: inactive; CYP2C9 activ: inactive; PostGolgi ctrl: inactive; CYP2C19 inhib: 91

What do the screens show for `COc1cc2c(cc1NS(=O)(=O)N1CCCCC1)oc1ccccc12`?
CYP2C9 inhib: inactive; CYP2C19 act: inactive; PostGolgi yeast: inactive; CYP2C9 activ: inactive; PostGolgi ctrl: 68; CYP2C19 inhib: 70

What do the screens show for `COc1cccc(-c2nnc(SCC(=O)OC(C)C)n2N)c1`?
CYP2C9 inhib: inactive; CYP2C19 act: inactive; PostGolgi yeast: inactive; CYP2C9 activ: inactive; PostGolgi ctrl: inactive; CYP2C19 inhib: inactive

Results for COc1ccccc1N1CCN(C(CNS(=O)(=O)c2ccccc2)c2cccnc2)CC1 (stereo not given) ?
CYP2C9 inhib: 62.0; CYP2C19 act: inactive; PostGolgi yeast: inactive; CYP2C9 activ: inactive; PostGolgi ctrl: inactive; CYP2C19 inhib: 86.1

Results for CCOC(=O)C1CCCN(CCC(=O)Nc2cccc(F)c2)C1 (stereo not given) ?
CYP2C9 inhib: inactive; CYP2C19 act: inactive; PostGolgi yeast: inactive; CYP2C9 activ: inactive; PostGolgi ctrl: inactive; CYP2C19 inhib: inactive

What do the screens show for `CCOP(=O)(OCC)C(NCc1ccccc1)c1ccc(Br)cc1` (stereo not given)?
CYP2C9 inhib: inactive; CYP2C19 act: inactive; PostGolgi yeast: inactive; CYP2C9 activ: inactive; PostGolgi ctrl: inactive; CYP2C19 inhib: 54

What do the screens show for `COc1ccc(C2N(S(=O)(=O)c3ccc(C)cc3)CCN2S(=O)(=O)c2ccc(C)cc2)cc1`?
CYP2C9 inhib: 90.2; CYP2C19 act: inactive; PostGolgi yeast: inactive; CYP2C9 activ: inactive; PostGolgi ctrl: inactive; CYP2C19 inhib: 95.9
